Assay [1] is described as follows: CCTE_Mundy_HCI_Cortical_Synap_Neur_Matur_SynapseCount: CCTE's Synaptogenesis and Neurite Maturation Assay in rat cortical cells for Synapse Count, Mundy Lab (AID 2284218). In a few lines:
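High-content imaging of synaptophysin puncta per MAP2-positive neuron (Hoechst nuclei) in rat cortical cells exposed DIV 7–12 after glial arrest with AraC at DIV 5; decrease relative to DMSO scored.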

Assay [2] can be described thus: CCTE_Mundy_HCI_Cortical_Synap_Neur_Matur_NeuriteCount: CCTE's Synaptogenesis and Neurite Maturation Assay in rat cortical cells for Neurite Count, Mundy Lab (AID 2284222). In outline:
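Chemical exposure runs DIV 7–12 in rat cortical cultures, glia suppressed by AraC at DIV 5; measurement is at DIV 12. Imaging-derived neurite counts are fitted against DMSO baseline.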

A short description of assay [3]: CCTE_Mundy_HCI_Cortical_Synap_Neur_Matur_CellBodySpotCount: CCTE's Synaptogenesis and Neurite Maturation Assay in rat cortical cells for Cell Body Spot Count, Mundy Lab (AID 2284223). In a few lines:
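Rat primary cortical cultures received AraC at DIV 5 to arrest glia, were dosed with chemical at DIV 7 with media change, and were fixed at DIV 12 (288.33 h). Synaptophysin puncta on MAP2-positive cell bodies per neuron were counted by high-content imaging versus DMSO.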

Assay [4] is described as follows: CCTE_Mundy_HCI_hNP1_Pro_ResponderAvgInten: CCTE's Proliferation Assay in human neuroprogenitor cells, Mundy Lab (AID 2284224; active means hit-call score of the fitted dose curve at least 0.9, where 1 is the maximum). In a few lines: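 Proliferation was scored as BrdU labelling intensity in human neural progenitors derived from WA09 embryonic cells, measured 26.25 hours after chemical dosing. Activity was fitted relative to DMSO.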
A short description of assay [5]: UKN2_HCS_IMR90_cell_viability: Viability Assessment in the University of Konstanz (UKN) Leist Lab Neural Crest Cell Migration Assay in human induced IMR90 Pluripotent Stem Cells (UKN2) (AID 2284233).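 Further: cells exposed to compound for 24 h after a 24 h migration phase.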 In a few lines:
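After calcein-AM/Hoechst staining, viability is quantified by high-content fluorescence imaging, relative to DMSO, in iPSC (IMR90)-derived neural crest cells. Exposure lasts 24 h, starting after a 24 h migration period on PLO/laminin/fibronectin coating.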

A short description of assay [6]: CCTE_Mundy_HCI_Cortical_NOG_NeuronCount: CCTE's Neurite Outgrowth Assay in rat cortical cells for Neuron Count, Mundy Lab (AID 2284236; active means hit-call score of the fitted dose curve at least 0.9, where 1 is the maximum;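 further: neurons counted by imaging betaIII-tubulin and Hoechst stained cortical cells; cells exposed to compound for about 48 hours before fixation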). In outline: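 Read-out: neuron number by high-content imaging of betaIII-tubulin (Alexa Fluor-488) and Hoechst-labelled rat primary cortical cells.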
Assay [7] in a line: CCTE_Mundy_HCI_Cortical_NOG_BPCount: CCTE's Neurite Outgrowth Assay in rat cortical cells for Branch Point Count, Mundy Lab (AID 2284237).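 Further: branch points counted about two days after chemical exposure.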 In a few lines: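 Measured 50.33 h after dosing, this morphology endpoint uses rat primary cortical cultures labelled for betaIII-tubulin. Branch points are quantified by high-content imaging, with DMSO as negative control and baseline.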

Assay [8] in a line: CCTE_Mundy_HCI_hNP1_Casp3_7: CCTE's Caspase-Glo 3/7 Assay in human neuroprogenitor cells for Apoptosis, Mundy Lab (AID 2284240). In outline:
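Apoptosis is scored by activated caspase-3/7 luminescence in WA09-derived neural progenitor cells, measured 26.5 h after chemical dosing. Values represent gain of signal relative to DMSO vehicle.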

Assay [9] in a line: CCTE_Mundy_HCI_hNP1_CellTiter: CCTE's Cell Titer-Glo 2 Assay in human neuroprogenitor cells for Viability, Mundy Lab (AID 2284241; active means hit-call score of the fitted dose curve at least 0.9, where 1 is the maximum;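 further: a hit is a drop in ATP luminescence versus DMSO meaning reduced viability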). In outline:
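Human neural progenitor cells (hNP1, WA09-derived) were plated on poly-L-ornithine/laminin and grown 40 to 44 hours at 37 °C, 5% CO2 before chemical addition. Twenty-four hours later, ATP was measured by CellTiter-Glo luminescence; loss of signal versus DMSO indicates reduced viability.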
On the technique in general: In ATP-based viability assays light output follows the ATP content of the culture.

The nature of assay [10]: CCTE_Mundy_HCI_Cortical_Synap_Neur_Matur_NeuronCount: CCTE's Synaptogenesis and Neurite Maturation Assay in rat cortical cells for Neuron Count, Mundy Lab (AID 2284242; active means hit-call score of the fitted dose curve at least 0.9, where 1 is the maximum;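 further: hits reduce neuron count versus DMSO baseline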). In outline: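 Neuron counts come from automated high-content imaging of Hoechst nuclei and MAP2/synaptophysin immunostaining at DIV 12, with loss of signal judged against DMSO. Cultures of rat cortical cells had glial growth arrested by AraC at DIV 5; chemical exposure began DIV 7.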

A short description of assay [11]: IUF_NPC2c_oligodendrocyte_migration_120hr: Leibniz Research Institute for Environmental Medicine (IUF) 120-hour Neural Progenitor Cell Migration Assay for Oligodendrocyte Migration (NPC2c) (AID 2284297).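 Further: O4-positive oligodendrocyte migration distance divided by radial glia migration distance.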 In outline: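 Human fetal cortex-derived neural progenitor spheres (0.3 mm) were plated on poly-D-lysine/laminin in N2 differentiation medium and exposed to 7 concentrations for 120 h, with half-medium renewal at day 3. Oligodendrocyte migration distance was normalized to radial glia migration, relative to DMSO.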

Assay [12] can be described thus: IUF_NPC2a_radial_glia_migration_120hr: Leibniz Research Institute for Environmental Medicine (IUF) 120-hour Neural Progenitor Cell Migration Assay for Radial Glia Migration (NPC2a) (AID 2284298). In outline: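 Single 0.3 mm primary human fetal-cortex (GW 16-19) NPC spheres were plated on poly-D-lysine/laminin in N2 differentiation medium and exposed from day 0 for 120 h, half-medium refreshed day 3. Migration distance came from Hoechst nuclei-density imaging, relative to DMSO.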

A short description of assay [13]: IUF_NPC2b_neuronal_migration_120hr: Leibniz Research Institute for Environmental Medicine (IUF) 120-hour Neural Progenitor Cell Migration Assay for Neuron Migration (NPC2b) (AID 2284300). In outline:
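Primary human fetal cortex neural progenitor spheres (0.3 mm) plated on poly-D-lysine/laminin in N2 differentiation medium, exposed 120 h with half-medium refresh at day 3. TUBB3-stained neuron distance from sphere core, normalized to radial glia migration, versus DMSO.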

Assay [14] is described as follows: IUF_NPC3_neuronal_differentiation_120hr: Leibniz Research Institute for Environmental Medicine (IUF) 120-hour Neuronal Differentiation Assay (NPC3) (AID 2284301). In a few lines: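 Value is percent TUBB3-positive neurons among Hoechst-stained nuclei in the migration area, scored by trained CNN after 120 h differentiation. Primary hNPC spheres on poly-D-lysine/laminin, N2 medium, continuous dosing from day 0, half-refeed day 3; DMSO reference.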

Assay [15] is described as follows: IUF_NPC4_neurite_length_120hr: Leibniz Research Institute for Environmental Medicine (IUF) 120-hour Neuronal Morphology Assay for Neurite Length (NPC4) (AID 2284302). In outline:
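Neurite length, the mean in um across TUBB3-stained neurons, is derived by skeletonization of high-content images after 120 h differentiation. Compound exposure, 7 concentrations plus solvent control, ran from plating of hNPC spheres on poly-D-lysine/laminin, with medium half-replaced on day 3.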

A short description of assay [16]: IUF_NPC2-5_cytotoxicity_72hr: Cytotoxicity Assessment at 72 hours in the Leibniz Research Institute for Environmental Medicine (IUF) Neural Progenitor Cell Migration and Differentiation Assay for Cytotoxicity (NPC2-5) (AID 2284306; active means hit-call score of the fitted dose curve at least 0.9, where 1 is the maximum;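 further: LDH release into supernatant measured by resorufin fluorescence marking membrane damage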). In a few lines:
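Membrane-integrity cytotoxicity at 72 h, read as LDH-driven resorufin fluorescence in supernatant. hNPC spheres from fetal cortex differentiate on coated plates in N2 medium, 37C, 5% CO2; seven serial compound concentrations plus solvent control (DMSO ≤0.1%).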

Assay [17] can be described thus: IUF_NPC2-5_cytotoxicity_120hr: Cytotoxicity Assessment at 120 hours in the Leibniz Research Institute for Environmental Medicine (IUF) Neural Progenitor Cell Migration and Differentiation Assay (NPC2-5) (AID 2284307; active means hit-call score of the fitted dose curve at least 0.9, where 1 is the maximum). In a few lines:
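Human fetal neural progenitor spheres (0.3 mm, GW 16-19 cortex) were plated on poly-D-lysine/laminin in N2 differentiation medium and exposed for 120 h, with half-medium refresh at day 3. LDH release into supernatant was read by resorufin fluorescence.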

Assay [18] is described as follows: IUF_NPC2-5_cell_number_120hr: Cell Number Assessment at 120 hours in the Leibniz Research Institute for Environmental Medicine (IUF) Neural Progenitor Cell Migration and Differentiation Assay (NPC2-5) (AID 2284308).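 Further: count of Hoechst-stained nuclei in migration zone around plated human neural progenitor spheres.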 In a few lines: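 Primary human fetal neural progenitor spheres (GW 16-19, 0.3 mm) plated on poly-D-lysine/laminin in N2 differentiation medium, exposed from day 0 for 120 h with half-medium refresh at day 3; Hoechst-positive nuclei counted in migration area versus DMSO control.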

A short description of assay [19]: IUF_NPC2-5_viability_120hr: Viability Assessment at 120 hours in the Leibniz Research Institute for Environmental Medicine (IUF) Neural Progenitor Cell Migration and Differentiation Assay (NPC2-5) (AID 2284312). In outline: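 Alamar blue resorufin fluorescence read after 5 days of differentiation, with compound present from day 0 and replenished at day 3. Primary hNPC spheres on laminin-coated plates, 37C; seven concentrations plus solvent control, fitted against DMSO.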

Assay [20] can be described thus: CCTE_Mundy_HCI_iCellGluta_NOG_NeuriteLength: CCTE's Neurite Outgrowth Assay in iCellGluta cells for Neurite Length, Mundy Lab (AID 2284318; active means hit-call score of the fitted dose curve at least 0.9, where 1 is the maximum). In a few lines: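 Automated high-content imaging of betaIII-tubulin (Alexa Fluor-488) and Hoechst-stained cells gave neurite length, normalized to the DMSO baseline.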
A short description of assay [21]: IUF_NPC1_cytotoxicity_72hr: Cytotoxicity Assessment at 72 hours in the Leibniz Research Institute for Environmental Medicine (IUF) Neural Progenitor Cell Proliferation Assay (NPC1) (AID 2284332; active means hit-call score of the fitted dose curve at least 0.9, where 1 is the maximum;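 further: rising LDH signal means more cytotoxicity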). In a few lines: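 Cytotoxicity by LDH membrane-integrity assay on medium supernatants, fluorescence via resazurin reduction, after 3-day single exposure of primary hNPC spheres at 37C, pH 7.2-7.6 with growth factors. Fitted upward against baseline.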

A short description of assay [22]: CCTE_Mundy_HCI_iCellGluta_NOG_NeuriteCount: CCTE's Neurite Outgrowth Assay in iCellGluta cells for Neurite Count, Mundy Lab (AID 2284342; active means hit-call score of the fitted dose curve at least 0.9, where 1 is the maximum;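 further: chemical exposure about 48 hours starting 2 hours after plating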).

Records with an inconclusive call do not appear. Activity calls are given as the source filed them. How the source made its calls, unless noted: active means hit-call score of the fitted dose curve at least 0.9, where 1 is the maximum; inactive means score below 0.9.

As to `CC1(C)[C@H](C=C(Cl)Cl)[C@H]1C(=O)OCc1c(F)c(F)cc(F)c1F`, the AC50 – broadly, the concentration giving half of the maximal activity seen – in [1] was 9.74 µM (active); in assay [2], 11.9 µM (active); in assay [3], 12.8 µM (active); in [4], 22 µM (active); in assay [6], 50 µM (active); in [7], 81.1 µM (active). For the same compound, the half-maximal activity concentration (AC50) in assay [8] was 26.7 µM (active); in assay [9], 23.2 µM (active); in assay [10], 8.94 µM (active); in [20], 18.1 µM (active); in [22], 19.9 µM (active). The outcome in assay [5], in assay [11], in assay [12], in [13], in assay [14] and in assay [15] was inactive. Further, the call in [16], in assay [17], in assay [18], in assay [19] and in [21] was inactive.

Source of the values: PubChem BioAssay (EPA / NIEHS).
